# Measured values reported in PubChem BioAssay (NCATS).
# Results filed as inconclusive are left out. A call without a number means that no potency is given here. Unmarked numbers belong to inactive results. Activity calls are given as the source filed them. The call rests on the fitted dose curve; in most records, active means well fitted activation curve with a large enough effect; inconclusive means small, poorly fitted or top-dose-only effect, or another doubt; inactive means no such curve, though single readings can be large or run the other way.
# Target: Rap guanine nucleotide exchange factor 3 (Homo sapiens) (UniProt O95398)
# Assay: Counterscreen qHTS for agonist of cAMP-regulated guanine nucleotide exchange factor 3 (EPAC1) (AID 1645889); further: nearly all actives have a fitted effect of over 40% in size
# Conditions: EPAC1 Rap1B-BODIPY-GDP exchange, fluorescence; series mostly up to 154 µM
# Outline: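 Measured: fluorescence of BODIPY-GDP bound to Rap1B, which falls as exchange proceeds. Conditions include 50 uM competing GDP, 5 and 30 min reads, and a later cAMP challenge for antagonist detection.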
# Potency means the concentration at half of the fitted maximal effect.
Compound,Potency,activation
CCN(CC)CCCC(C)n1c2nc(=O)[nH]c(=O)c-2nc2cc(Cl)ccc21 (stereo not drawn),63.1 µM (active),–
CCCCN(C)C1=CC2=CC(=C(C#N)C#N)CCC2CC1 (stereo not drawn),39.8 µM (active),–
Cc1cccc(C)c1NC(=O)CN1C(=O)S/C(=C\c2cccn2-c2cccc(C(=O)O)c2)C1=O,inactive,–
O=C(O)CC/C(=C\c1ccc(N2CCCC2)c([N+](=O)[O-])c1)c1nc2ccccc2s1,inactive,–
CN(C)/C=C1\C=C2C(=O)c3ccccc3N2C1=O,10 µM (active),–
CCN(CC)C1=CC2=CC(=C(C#N)C#N)CCC2CC1 (stereo not drawn),25.1 µM (active),–
CN(C)c1ccc(/C=C(/C(=O)c2ccc(Cl)cc2Cl)n2cncn2)cc1,70.8 µM (active),–
N=C1/C(=C\c2ccc(-c3cccc(C(=O)O)c3)o2)C(=O)N=C2SC=C(c3ccccc3)N12,inactive,–
COc1cc(/C=C2\SC(=Nc3ccccc3)N(CCc3c[nH]c4ccccc34)C2=O)ccc1OC(C)C(=O)O (stereo not drawn),inactive,–
N#Cc1ccc(CSc2nc(N)cc(N)n2)cc1,inactive,–
CC1(Cc2cc(Cl)ccc2C(F)(F)F)C(=O)Nc2c(Cl)cccc21 (stereo not drawn),inactive,–
Cc1cc(Br)cn2c(Cc3ccsc3)c(-c3ccco3)nc12,–,27.6% [at 30.8 µM]
Cc1cc(C(=O)CCC(=O)N2CCN(S(=O)(=O)c3ccccc3)CC2)c(C)s1,inactive,–
